High-throughput results (PubChem BioAssay)
Sampled rows, rich in hits. Any-hit rate of the full collection: about 18%.
VP16 counter – inhibits Gal4-VP16 luciferase reporter, ROR gamma counter-screen. AID 2546. hit rate 3.5% among 310,000. Potency, µM (top dose mostly 53.6 µM), for inactives: at the top dose activity, negative = inhibition, most hits filed as inhibitors. Drosophila S2 Gal4-VP16 UAS-luciferase, luminescence, 20 h;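 further: Gal4-VP16 expression switched on by copper sulfate through the metallothionein promoter; potency means the concentration at half of the fitted maximal effect; nearly all actives have a fitted effect of over 50% in size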
DT40 TDP1 CPT – DT40-hTDP1 cell growth loss with CPT | chicken DT40 Tdp1-/-;hTDP1 cells + 20 nM CPT, ATP luminescence, 48 h | Potency, µM (top dose mostly 46.2 µM), without a hit: at the highest dose activity change, negative = growth inhibition, actives largely listed as inhibitors | hit rate 12% among 420,000 | AID 686979; further: potency means the concentration at half of the fitted maximal effect; nearly all actives have a fitted effect of over 55% in size
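Chicken DT40 Tdp1-/- cells complemented with human TDP1, 400 cells/well, exposed to compounds plus 20 nM camptothecin for at least 48 h at 37 C; viability read as ATP content by CellTiter-Glo luminescence.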
TDP1 cell noCPT – qHTS for Inhibitors of human tyrosyl-DNA phosphodiesterase 1 (TDP1): qHTS in cells in absence of CPT. DT40 Tdp1-/- hTDP1 cells, no CPT, ATP luminescence, 48 h. Potency, µM (highest dose often 46.2 µM), for inactives: top-dose activity change, negative = growth inhibition, actives largely listed as inhibitors. hit rate 15% among 420,000. AID 686978, 2013; further: potency means the concentration at half of the fitted maximal effect; nearly all actives have a fitted effect of over 55% in size
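Luminescent ATP content (CellTiter-Glo) served as the growth readout. Knockout chicken DT40 cells expressing human TDP1 were exposed to compounds without camptothecin for a minimum 48 hr at 37 °C.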
LDHA block – LDHA (human) enzyme inhibition; purified LDHA, NADH/diaphorase-resazurin fluorescence; active compounds read low; AID 1347041; hit rate 0.15% among 480,000; activity change, % (values are at about 110 or 230 µM); P00338; in the data active means activity change below about -30%; inconclusive means mostly about -25% to -30%;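 further: plate controls were DMSO wells for no effect and wells without enzyme for full effect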
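Human LDH5 (2 nM) was incubated with 0.06 mM NADH and 0.2 mM pyruvate for 5 min at room temperature in Tris pH 7.4. Remaining NADH was coupled through diaphorase/resazurin, and resorufin fluorescence was read at 0 and 20 min.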
RORgamma inh – inhibitors of mouse ROR gamma transcriptional activity. Drosophila S2 Gal4-RORgamma UAS-luciferase reporter, 20 h. Potency, µM (doses to about 53.6 µM), for inactives: top-dose activity change, negative = inhibition, hits mostly inhibitors. hit rate 5.4% among 310,000; further: potency means the concentration at half of the fitted maximal effect; nearly all actives have a fitted effect of over 60% in size
Target sequence (P51450 whole entry, looked up, the tested form may be a part): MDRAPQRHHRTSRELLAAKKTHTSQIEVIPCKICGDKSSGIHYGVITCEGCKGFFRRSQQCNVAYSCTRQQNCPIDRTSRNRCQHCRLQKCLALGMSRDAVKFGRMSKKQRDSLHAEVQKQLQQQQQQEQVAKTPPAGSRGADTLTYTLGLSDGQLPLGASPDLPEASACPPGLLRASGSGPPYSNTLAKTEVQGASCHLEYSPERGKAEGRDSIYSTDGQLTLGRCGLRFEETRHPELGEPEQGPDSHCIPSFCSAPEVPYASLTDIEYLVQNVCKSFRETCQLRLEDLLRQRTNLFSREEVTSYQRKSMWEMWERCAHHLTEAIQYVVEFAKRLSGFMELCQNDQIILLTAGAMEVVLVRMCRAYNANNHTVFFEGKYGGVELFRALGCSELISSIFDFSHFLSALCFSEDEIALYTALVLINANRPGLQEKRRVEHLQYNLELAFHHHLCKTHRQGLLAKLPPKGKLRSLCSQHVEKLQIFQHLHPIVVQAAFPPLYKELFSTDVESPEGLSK
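Luciferase reporter read in Schneider cells carrying Gal4-RORγ (mouse) and UAS-Photinus luciferase; cells given compound 1 h before 700 uM copper sulfate induction, then incubated 20 h at ambient temperature.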
IL1B secr inh – inflammasome signaling inhibition, IL-1 beta readout | THP-1 LPS/ATP IL-1B secretion, AlphaLISA, 16 h; active compounds read low | activity change, % at 57.5 µM | hit rate 4.7% among 360,000 | AID 743279; in the data active means activity change below about -50%; inconclusive means mostly about -30% to -49%
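Secreted IL-1B measured by AlphaLISA bead assay after 16 h compound exposure of THP-1 cells; compounds (final up to 57.5 uM) added 1 h before LPS (250 ng/mL) and ATP (1.25 mM) stimulation; lower signal means less secretion.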
* = called active by the depositor; ? = inconclusive; nt = no result given; [ ] = remark or other dose. Unless noted, the call rests on the fitted dose curve; in most records, active means well fitted curve in the direction sought with a large enough effect; inconclusive means small, poorly fitted or top-dose-only effect, or another doubt; inactive means no such curve, though single readings can be large; an effect the other way counts as inactive or inconclusive. Unless noted, on the % scale 0 is the no-effect control and ±100 the full control effect.

SMILES	VP16 counter	DT40 TDP1 CPT	TDP1 cell noCPT	LDHA block	RORgamma inh	IL1B secr inh
COc1ccc(N(C)C(=O)c2cc3c(s2)-c2ccc(Cl)cc2S(=O)(=O)C3)c(OC)c1	0.0%	18.4µM*	?	-19.7	1.0%	-9.2
Cc1c(-c2ccc(/C=N/NC(=O)C(=O)Nc3ccccc3F)o2)cccc1[N+](=O)[O-]	2.4%	1.7%	-18.1%	0.8	24.8%	5.0
Cc1cccc(NC(=O)COc2cccc3c(=O)n(C)ccc23)c1C	nt	23.1µM*	18.4µM*	-3.4	nt	nt
C[C@H](/C=C/[C@H](C)C(C)(C)O)[C@H]1CC[C@H]2/C(=C/C=C3C[C@@H](O)C[C@H](O)C3)CCC[C@]12C	nt	-26.8%	-14.5%	nt	nt	nt
CCCNC(=S)Nc1ccc(C)cc1	nt	nt	nt	7.3	nt	nt
COc1ccccc1N1CCN(C(=O)c2cccc(S(=O)(=O)NCc3cccnc3)c2)CC1	nt	16.4µM*	?	-0.9	nt	14.4
O=C(Nc1ccc(F)c(Cl)c1)C1CCCC1	nt	1.6%	-14.1%	5.6	nt	-0.9
CC(=O)NCc1ccc(-c2csc(Nc3ccc(F)cc3)n2)o1	nt	nt	nt	-11.4	nt	nt
CN(Cc1ccccc1Cl)C(=O)CNC(=O)C12CC3CC(CC(C3)C1)C2	nt	20.6µM*	?	-4.8	nt	4.3
C/C(O)=c1/ccc2cccc3nc(C)nc1c23	-10.6%	?	?	8.3	?	-52.7*
CC1Nc2nc(N(C)C)[nH]c(=O)c2NC1C (stereo not drawn)	-3.8%	25.9µM*	?	7.0	-1.5%	30.5
COc1ccc(CCC(=O)Nc2cccc(S(=O)(=O)N3CCOCC3)c2)cc1OC	nt	14.6µM*	?	0.5	nt	-10.6
Cc1ccc(N2CCN(C(=O)c3cc4cc([N+](=O)[O-])ccc4oc3=O)CC2)cc1C	nt	nt	nt	-2.1	nt	nt
CCN1CCC(N(Cc2ccc(F)cc2)C(=O)Nc2cccc(C(F)(F)F)c2)CC1	nt	16.4µM*	16.4µM*	-3.5	nt	nt
COc1cc(NC(=O)c2ccc(OC)c([N+](=O)[O-])c2)ccc1NC(=O)c1cccs1	-24.6%	4.6%	5.7%	-4.0	-5.4%	12.0
CN(C)c1ccc(CNC(=O)C2Cc3c(-c4cccc(C(N)=O)c4)ccnc3O2)cc1 (stereo not drawn)	nt	?	23.1µM*	0.0	nt	-12.9
COc1ccc(C(C)=O)cc1CSc1nc2cc(C(=O)O)ccc2c(=O)n1Cc1ccccc1	0.2%	-28.5%	?	-3.3	-12.2%	0.0
Cc1ccn2c(Nc3ccc4c(c3)OCO4)c(-c3ccc(N(C)C)cc3)nc2c1	nt	13µM*	?	8.0	nt	nt
O=c1c2c(n3cnnc3n1-c1ccccc1)-c1ccccc1CC21CCCCC1	-1.7%	?	?	-2.2	-5.7%	24.5
Cc1cccc(NC(=O)CN2CCN(CC(=O)NCc3ccc(Cl)cc3Cl)CC2)c1C	nt	23.1µM*	?	-0.9	nt	2.0
NS(=O)(=O)c1ccc(NC(=S)NCc2ccc3c(c2)OCO3)cc1	5.2%	-20.1%	?	2.0	1.7%	24.0
N#Cc1ccc2ccn(CC(=O)NCc3ccccc3)c2c1	-15.6%	?	18.4µM*	0.5	?	-0.1
CCOC(=O)Cn1nc(/C=C/c2ccccc2)ccc1=O	14.1µM*	-18.6%	-16.3%	-8.4	-86.0%	-2.6
COc1ccc(-c2nc(SCC(=O)NCCCc3ccccc3)n[nH]2)cc1	nt	16.4µM*	20.6µM*	5.6	nt	nt
CCc1ccc(OC(=O)CN2C(=O)c3ccccc3C2=O)cc1	9.0%	-5.1%	-0.1%	-2.8	-8.9%[1.91 µM]	7.3
COC(=O)c1ccc(COc2ccc3c(=O)c(Oc4ccccc4F)c(C(F)(F)F)oc3c2)cc1	nt	nt	nt	-5.6	nt	nt
O=C(O)c1cccc2c(Cl)cccc12	nt	nt	nt	2.1	nt	nt
CC(Sc1ncnc2ccccc12)C(=O)Nc1cc(Cl)cc(Cl)c1 (stereo not drawn)	nt	nt	nt	-9.8	nt	nt
